Several values for one entry are separate records, joined by “and”; a condition that tells them apart may be missing. Equal values may be shown once. Records with an inconclusive call do not appear. A number with no mark means an inactive call. Activity calls are given as the source filed them. The call rests on the fitted dose curve; in most records, active means well fitted activation curve with a large enough effect; inconclusive means small, poorly fitted or top-dose-only effect; inactive means no such curve, though single readings can be large or run the other way.
Target: Cellular tumor antigen p53 (Homo sapiens) (UniProt P04637)
Sequence (P04637 whole entry, looked up): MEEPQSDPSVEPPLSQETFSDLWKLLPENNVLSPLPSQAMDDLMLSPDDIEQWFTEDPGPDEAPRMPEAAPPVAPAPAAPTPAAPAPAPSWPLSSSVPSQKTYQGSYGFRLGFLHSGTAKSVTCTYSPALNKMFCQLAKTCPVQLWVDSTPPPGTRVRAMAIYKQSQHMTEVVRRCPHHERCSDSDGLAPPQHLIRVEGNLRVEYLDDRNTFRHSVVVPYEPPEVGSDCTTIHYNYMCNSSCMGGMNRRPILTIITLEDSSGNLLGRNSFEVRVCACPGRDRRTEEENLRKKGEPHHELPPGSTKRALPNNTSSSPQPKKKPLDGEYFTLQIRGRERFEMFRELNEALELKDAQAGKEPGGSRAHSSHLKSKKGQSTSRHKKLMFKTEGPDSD
Test: Primary qHTS for small molecule compounds that upregulate eGFP-tagged delta133p53alpha (in N-terminal) cells. (AID 2060322); further: nearly all actives have a fitted effect of over 75% in size;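 on activation: series mostly up to about 56 µM; 0% = DMSO vehicle and 100% = reference activator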
Conditions: NCI-H358 eGFP-delta133p53alpha fluorescence, 24 h; activation: stronger effect = higher value
In short: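 NCI-H358 cells pre-induced 24 h with 10 ng/ml doxycycline to express N-terminal eGFP-delta133p53alpha, then dosed 24 h at 37C without doxycycline; fixed, Hoechst-stained, GFP intensity by laser scanning cytometry, normalized to DMSO (0%) and 57.5 uM 5-azacytidine (100%).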
Potency means the concentration at half of the fitted maximal effect.

SMILES	Potency	activation
Cc1ccc(C(N)=O)cc1Nc1nccc(-c2cn(C(C)C)c3cnccc23)n1	10.9 µM (active)	
O=C1CCC[C@@H]2[C@H]3CCC[N+]4([O-])CCC[C@@H](CN12)[C@@H]34 (some centres undefined)		7.08% and -17.9%
CS(=O)(=O)CCNCc1ccc(-c2ccc3ncnc(Nc4ccc(OCc5cccc(F)c5)c(Cl)c4)c3c2)o1	26.9 µM (active)	
CCS(=O)(=O)c1cccc(-c2cc(C(=O)NC3CCN(C)CC3)c(C)c3[nH]c4ncc(C)cc4c23)c1	12.2 µM (active) and 5.88 µM (active)	
N#CN1CCC[C@@H](n2nc(-c3ccc(Oc4ccc(F)cc4F)cc3)c(C(N)=O)c2N)C1		-16.1%
FC(F)(F)c1ccc(Nc2nc(-c3c(C(F)(F)F)nc4ccccn34)cs2)cc1		-3.82%
COc1nc(-c2ccc3c(c2)OCO3)n(-c2ccc(NC(=O)CSc3ccccc3)cc2)n1		2.57% and -11.7%
CN(C)c1ccc(C2Nc3ccc4ccccc4c3C3=C2C(=O)CC(C)(C)C3)cc1Br (centres undefined)		5.76% and 26.3%
Cc1cc2c(F)c(Oc3ncnn4cc(OCC(C)OC(=O)C(C)N)c(C)c34)ccc2[nH]1 (centres undefined)		-1.79%
CCn1nc(C2CCN(C(=O)CCO)CC2)nc1-c1cnc(N)c(-c2nnc(C(C)(C)C)o2)n1		6.33%
Cc1nn(Cc2ccccc2Cl)c(C)c1CN(C)CC(O)COc1ccc(Cl)cc1 (centres undefined)		32.2%
CC1(C)[C@@H](O)CC[C@]2(C)[C@H]3C(=O)C=C4[C@@H]5C[C@@](C)(C(=O)O)CC[C@]5(C)CC[C@@]4(C)[C@]3(C)CC[C@@H]12		29.7%
O=C(CC12CC3CC(CC(C3)C1)C2)Nc1cccc2nc(NCCNCCO)ccc12		11.8% and 6.68%
Cc1[nH]c2ccc(F)cc2c1-c1nc2c3cccnc3c3ncccc3c2[nH]1		-1%
Nc1ncnc2c1c(COc1cccc(Cl)c1)nn2C1CCOCC1		15.2%
O=C(NCCCNC(=O)c1ccc[nH]c1=O)c1cc(-c2ccccc2)on1		-2.33%
O=C(C1CC1)N1CC[C@@H](Cc2n[nH]c(=O)n2-c2ccc(-c3ccc4occc4c3)cc2)C1		-2.33% and -15.1%
COCCOc1ccc2c(c1)ncn2-c1ccc2cccc(N3CCC(N)CC3)c2n1	16.9 µM (active)	
CC1=C(C(=O)Nc2cc3cn[nH]c3cc2F)C(c2ccc(Cl)cc2F)N=C(c2ccnc(Cl)c2)N1 (centres undefined)		-24.2% and 5.36%
COc1ccc(Cl)c(Nc2ncnc3cc(OCC4CCN(C)CC4)c(OC)cc23)c1	6.01 µM (active)	

SMILES	Potency	activation
Fc1ccc(-c2nc(-c3ccccc3F)[nH]c2-c2ccncc2)cc1		17%
CC(C)(O)CC(=O)NCCn1ccc2ncnc(Nc3ccc(Oc4cccc(C(F)(F)F)c4)c(Cl)c3)c21	24.3 µM (active)	
COc1cc2c(Oc3ccc4[nH]c(C)cc4c3F)ncnc2cc1OCCCN1CCCC1	24.3 µM (active) and 23.9 µM (active)	
Cc1cnc(Nc2ccc(F)cc2Cl)nc1-c1c[nH]c(C(=O)N[C@H](CO)c2cccc(Cl)c2)c1		12% and 13.4%
CC1=C[C@@H]2[C@@H]([C@@H](O)C[C@@]3(C)[C@H]2C[C@@H](C)[C@]3(O)C(=O)CO)[C@@]2(C)Cc3cnn(-c4ccccc4)c3C=C12		-34.9%
C[C@H](c1ccc(F)cc1CCCC(=O)O)N(c1cc(F)ccc1F)S(=O)(=O)c1ccc(Cl)cc1		-2.61% and 2.68%
Cc1ccc(Nc2nccc(N(C)c3ccc4c(C)n(C)nc4c3)n2)cc1S(N)(=O)=O		13% and -7.12% and -16.1%
Clc1ccc(C2(c3ccc(-c4cn[nH]c4)cc3)CCNCC2)cc1		-10.3% and 1.79%
Cc1ccc(NC(=O)Nc2cc(C(F)(F)F)ccc2F)cc1Nc1ccc2c(c1)NC(=O)/C2=C\c1ccc[nH]1		-0.477%
O=C(Nc1ccc(OC(F)(F)F)cc1)c1sccc1NCc1ccnc2ccccc12		27.4%
CC1=C(C(=O)Nc2cc3cn[nH]c3cc2F)C(c2ccc(C(F)(F)F)cc2)CC(=O)N1 (centres undefined)		-14.3% and -24.1%
C=C1C[C@@]2(O)O[C@@]3(C[C@H]2C(C)C)[C@@H](C)CC[C@@H]13		3.34%
O=C(Nc1ccc(-c2ccnc(Nc3ccc(N4CCOCC4)cc3)n2)cc1)C1CCCN1 (centres undefined)		-5.36%
Cc1[nH]c(/C=C2\C(=O)Nc3ccc(F)cc32)c(C)c1C(=O)NCCN1CCCC1	2.69 µM (active)	
COc1cc(N2CCC(N3CCN(C)CC3)CC2)ccc1Nc1ncc(Cl)c(Nc2ccccc2P(C)(C)=O)n1	3.01 µM (active)	
N#CC1(c2cccc(C(=O)Nc3cc(Oc4ccc5nc(NC(=O)C6CC6)sc5n4)ccc3F)c2Cl)CC1		23.6%
CC(C)[C@@H](CS(=O)(=O)C(C)C)N1C(=O)[C@@](C)(CC(=O)O)C[C@H](c2cccc(Cl)c2)[C@H]1c1ccc(Cl)cc1		0.955% and -3.88%
CC(C)(O)c1cc2nc(-c3cnc(N)nc3)nc(N3CCOCC3)c2s1		18.8%
Cc1cccc(-c2[nH]c(CNc3ccccc3F)nc2-c2ccc3ncnn3c2)n1		-27.7%

From PubChem BioAssay (NCATS)
